Laboratory results: PubChem BioAssay (EPA / NIEHS)
Activity calls are given as the source filed them. Rule for the calls: active = hit-call score of the fitted dose curve at least 0.9, where 1 is the maximum; inactive = score below 0.9.

What follows are compounds tested on Apoptosis regulator Bcl-2 (Homo sapiens) (UniProt P10415) (assay: LTEA_HepaRG_BCL2: Life Technologies and Expression Analysis (LTEA) Assay for Bcl-2 gene using HepaRG (AID 2283475;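 note: BCL2 transcript by TaqMan qRT-PCR normalised to ACTB GAPDH and POLR2A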)). Details: mRNA level, 48 h; actives raise or lower the signal.
Sequence of Apoptosis regulator Bcl-2 (Homo sapiens) (P10415 whole entry, looked up): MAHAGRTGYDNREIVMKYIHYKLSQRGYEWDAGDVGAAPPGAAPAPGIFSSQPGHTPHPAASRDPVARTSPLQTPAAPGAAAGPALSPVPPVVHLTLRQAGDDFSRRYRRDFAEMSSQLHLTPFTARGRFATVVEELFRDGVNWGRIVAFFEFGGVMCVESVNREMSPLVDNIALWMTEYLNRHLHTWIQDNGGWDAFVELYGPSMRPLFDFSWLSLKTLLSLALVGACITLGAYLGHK
Procedure: LTEA_HepaRG is a cell based, multiplexed-readout assay that uses HepaRG, a human liver cell line, with measurements taken at 48 hours after chemical dosing on a 96-well plate.LTEA_HepaRG_BCL2 is one of 102 assay component(s) measured in the LTEA HepaRG cell culture assay. It is a marker of Cell proliferation, survival, death.Data from the assay component LTEA_HepaRG_BCL2 was analyzed into 1 endpoint. This assay endpoint, LTEA_HepaRG_BCL2, was analyzed with bidirectional fitting relative to DMSO as the negative control and baseline of activity. Using a type of inducible reporter, measures of mRNA induction for gain or loss-of-signal activity can be used to understand regulation of transcription factor activity. To generalize the intended target to other relatable targets, this assay endpoint is annotated to the cell cycle intended target family, where the subfamily is Cell proliferation, survival, death.
A total of 1060 chemcials from the ToxCast library were tested in eight-point concentration-response experiments. Cell culture and cytotoxicity assays were conducted at Thermo Fisher Scientific's Custom Services facility (Madison, WI). A single lot of human HepaRG cells (Thermo Fisher Scientific, Frederick, MD) was used for the cell culture experiments. 96-well format collagen type I coated plates of human HepaRG cells were prepared using established methods. Briefly, cryopreserved HepaRG cells were thawed, plated at a density of approximately 100,000 cells/well in HepaRG Thaw, Plate, and General Purpose media (HPRG770, Thermo Fisher Scientific), and incubated for 48 hours. 0.5% DMSO was selected as vehicle control to balance the requisite need of DMSO in HepaRG cultures to maintain differentiation (for example, baseline metabolism, proportions of hepatocytes vs. cholangiocytes), while enabling further hepatic receptor pathway activation (for example, PXR and CAR) in response to chemical exposure. 48 hours after plating, the culture medium was replaced with HepaRG Serum-Free Incudtion Media. Cells were exposed to each test chemical in duplicate and maintained in CO2 incubators for another 48 hours. Chemical plates were thawed to room temperature and 200x concentrations of treatment groups were prepared. 8-point conentration-reponse curves were made with the highest exposure at 100 uM, followed by half-log dilutions, all in 0.5% DMSO. Each test plate contained variouse controls, induction positive controls (1mM phenobarbital), cytotoxicity positive controls ([…] aflatoxin B1), vehicle controls (0.5% DMSO), and total lysis controls (0.5% DMSO). Cell morphology images were taken using an Essen IncuCyte FLR automated microscope, with six 96-well plates imaged in about 24 minutes. Images were captured and exported and JPEG files. Spent culture media was transfered to black-well plates for the LDH assay, and remaining media was sorted at -80 C for later use. Cells were treated with RLT buffer and frozen until shipped for gene expression analysis. Total RNA was isolated from the cell suspension in 75 uL of Buffer RLT (Qiagen, Germantown, MD 20874) by Quintiles/Expression Analysis (Durham, NC) using a custom isolation procedure. Total RNA from each plate well was transferred to a preamplification plate. Fluidigm's 96.96 Dynamic ArrayTM (Fluidigm, Amsterdam, the Netherlands) technology was used for gene expression analyses by quantitative reverse transcription polymerase chain reaction (qRT-PCR, performed by Quintiles/Expression Analysis, Durham, NC)89. Standard TaqManTM Assays (Applied Biosystems/ThermoFisher Scientific, Foster City, CA) were used to assess the expression of 93 genes selected based on their selectivity and sensitivity to important hepatic receptors known to be modulated by environmental chemicals; importance in human hepatocyte functionality; and hepatotoxicity. […]
With `O=C(Nc1ccc2[nH]ccc2c1)c1cc2cc(F)ccc2n1Cc1cccc(F)c1` the AC50 was 22.7 µM (active). In the case of `COc1cc(-c2ccc(N)c(OC)c2)ccc1N`, the outcome is reported as “inactive”. For `O=c1[nH]c(=O)[nH]c(=O)[nH]1`, the outcome was “inactive”. With `O=C(O)C(F)(F)C(F)(F)C(F)(F)C(F)(F)C(F)(F)C(F)(F)C(F)(F)C(F)(F)C(F)(F)C(F)(F)F` the outcome was “inactive”. In the case of `Oc1cccc2cccnc12`, the outcome is reported as “inactive”. For `O=C1C2(Cl)C3(Cl)C4(Cl)C(Cl)(Cl)C5(Cl)C3(Cl)C1(Cl)C5(Cl)C24Cl` (stereo unspecified), the AC50 was 11.1 µM (active). With `CN(C)N=O` the outcome was “inactive”. For `CCOP(=S)(OCC)Oc1nc(Cl)c(Cl)cc1Cl`, the outcome was “inactive”. In the case of `Cc1ccccc1N`, the outcome is reported as “inactive”. `CCCCCCCCc1ccc(O)cc1` was tested, and the outcome was “inactive”. In the case of `C=CC(=O)OCCCCCC(C)C`, the outcome is reported as “inactive”. With `O=[N+]([O-])c1ccc(O)c([N+](=O)[O-])c1` the AC50 was 12.1 µM (active). For `C=C(C)C(=O)[O][Sn]([CH2]CCC)([CH2]CCC)[CH2]CCC`, the AC50 was 2.07 µM (active). With `C[C@]12CCC(=O)C[C@@H]1CC[C@@H]1[C@@H]2CC[C@]2(C)[C@@H](O)CC[C@@H]12` the outcome was “inactive”. For `CCOP(=S)(OCC)SCSP(=S)(OCC)OCC`, the outcome was “inactive”. `CC(C)(C)c1cc(O)ccc1O` was tested, and the outcome was “inactive”. For `Cn1sc(Cl)cc1=O`, the outcome was “inactive”. In the case of `ClC1(Cl)C2(Cl)C3(Cl)C4(Cl)C(Cl)(Cl)C5(Cl)C3(Cl)C1(Cl)C5(Cl)C24Cl` (stereo unspecified), the outcome is reported as “inactive”. In the case of `CC(C)(c1ccccc1)c1ccc(O)c(C(C)(C)c2ccccc2)c1`, the AC50 is reported as 81.6 µM (active). `CCC(=O)C(CC(C)N(C)C)(c1ccccc1)c1ccccc1` (stereo unspecified) was tested, and the outcome was “inactive”. With `O=C(O)C(F)(F)C(F)(F)C(F)(F)C(F)(F)C(F)(F)C(F)(F)F` the outcome was “inactive”. In the case of `ClCC(Cl)CCl`, the outcome is reported as “inactive”. For `CC(C)(OO)c1ccccc1`, the outcome was “inactive”. For `NC(=O)O`, the outcome was “inactive”. For `O=C(O)C(Cl)(Cl)Cl`, the outcome was “inactive”. In the case of `CC(=O)[O][Hg][c]1ccccc1`, the outcome is reported as “inactive”. In the case of `CC12CC1(C)C(=O)N(c1cc(Cl)cc(Cl)c1)C2=O` (stereo unspecified), the outcome is reported as “inactive”. `CCN1CCC2(CC1)COc1cc3c(cc12)N(C(=O)c1ccc(-c2ccc(-c4nnc(C)o4)cc2C)cc1)CC3` was tested, and the outcome was “inactive”. For `CC(C)(C)CC(C)(C)c1ccc(O)cc1`, the outcome was “inactive”. For `C[C@@H]1C[C@@H]([C@H](O)CC2CC(=O)NC(=O)C2)C(=O)[C@@H](C)C1`, the outcome was “inactive”. `CCC(C)(C)c1ccc(O)c(C(C)(C)CC)c1` was tested, and the outcome was “inactive”.
